Tgondii IFNg: blocks Toxoplasma gondii growth in the presence of IFN-gamma. AID 1259416. Toxoplasma gondii growth in IFN-gamma-treated host cells; stronger effect = lower value. activity change, negative = inhibition, % (no concentration beside the values). 3.8% of 69,000 active; in the data active = activity change below about -70%, passing the limit was not always enough;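 note: host cells are HeLa cells infected with Toxoplasma gondii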
Of the large screens only hits and unclear results are named; the others gave an inactive call; ! = a repeat was not active. This excerpt belongs to a sample that is enriched for hits.

Cc1ccsc1-c1nc(COc2cccc(N3CCOCC3)c2)c(C)o1	none
Cc1cccc(C(=O)N(CCN(C)C)Cc2ccsc2)c1	none
Cc1ccc(N2CCCC2=O)cc1S(=O)(=O)NCCNC(=O)c1ccccn1	none
COc1cccc(CCN2CCC(CNS(=O)(=O)c3ccc4[nH]c(=O)ccc4c3)CC2)c1	none
Cc1cccc(Nc2nc(C(=O)Nc3cccc(C)c3C)nc3ccccc23)c1	none
COc1cc(C(=O)ON=C2C3CC4CC(C3)CC2C4)cc(OC)c1OC	Tgondii IFNg -106.0
O=C(Cn1ncc2c(N3CCCCCC3)ncnc21)N1CCC2(CC1)OCCO2	none
C[C@H]1O[C@@H](O[C@H]2[C@@H](O)C[C@H](O[C@H]3[C@@H](O)C[C@H](O[C@H]4CC[C@]5(C)C6CC[C@]7(C)[C@@H](C8=CC(=O)OC8)CC[C@]7(O)C6CC[C@@H]5C4)O[C@@H]3C)O[C@@H]2C)C[C@H](O)[C@@H]1O (some centres undefined)	Tgondii IFNg -80!
COc1ccc(-c2nc(C)ncc2C)c2ccc(C)nc12	none
Cc1oc(-c2cccc(Cl)c2)nc1Cn1nnc(C(=O)Nc2cccc(Cl)c2)c1C	Tgondii IFNg -86
COc1ccc(-c2nnc(N(C)C(=O)c3ccccc3OC)s2)cc1	none
N#Cc1ccc(N2CCN(S(=O)(=O)c3cccc4nonc34)CC2)cc1	none
CC(c1ccc(-c2ccc3nc[nH]c3c2)cc1)N1CCOCC1 (centres undefined)	none
Cc1ccc2cc(C3(O)CCN(C(=O)C4(C)CCCCO4)CC3)ccc2n1 (centres undefined)	none
CN(C)C(=O)c1cccc(-c2ccc(C3[C@@H]4CN(Cc5ccccc5F)C[C@H]3N4)cc2)c1 (some centres undefined)	none
O=C(Nc1ccc2c(c1)OCO2)c1c(O)c2ccccc2n(-c2ccccc2)c1=O	none
O=c1[nH]nc(Cc2ccccc2)n1-c1ccc2c(c1)OCO2	none
COC(=O)CSc1nc(C)c(C)c(C)c1C#N	none
CCN(CC)c1ccc2c(C)c(CC(C)=O)c(=O)oc2c1	Tgondii IFNg -98
COc1cc(Nc2ncc(F)c(Nc3ccc4c(n3)N(COP(=O)(O)O)C(=O)C(C)(C)O4)n2)cc(OC)c1OC	Tgondii IFNg -74
CC(C)CN(C[C@@H](O)[C@H](Cc1ccccc1)NC(=O)O[C@H]1CO[C@H]2OCC[C@H]21)S(=O)(=O)c1ccc(N)cc1	Tgondii IFNg -72
C[C@@H]1CCCCO[C@@H](CN(C)Cc2ccncc2)[C@@H](C)CN([C@H](C)CO)C(=O)c2cc(NS(=O)(=O)c3ccc(Cl)cc3)ccc2O1	none
C=C(NC(=O)C(=C)NC(=O)c1csc(C2=N[C@H]3c4csc(n4)[C@H]4NC(=O)c5csc(n5)[C@H]([C@@](C)(O)[C@@H](C)O)NC(=O)[C@H]5CSC(=N5)/C(=C/C)NC(=O)[C@H]([C@@H](C)O)NC(=O)c5csc(n5)[C@]3(CC2)NC(=O)[C@H](C)NC(=O)C(=C)NC(=O)[C@H](C)NC(=O)[C@H](C(C)CC)N[C@@H]2C=Cc3c([C@H](C)O)cc(nc3[C@H]2O)C(=O)O[C@@H]4C)n1)C(N)=O (some centres undefined)	none
C[C@H](NC(=O)c1ccc(Cl)cc1Cl)C(=O)NC1CCCCC1	none
O=C(CCN1CCCO1)N1CCOc2c(O)cc(-c3cccnc3)cc2C1	none
CC(C)OCC12CCCOC1CCN(S(=O)(=O)c1cn(C)cn1)C2 (centres undefined)	none
CC1Cc2ccccc2N1S(=O)(=O)c1csc(C(=O)Nc2ccccc2)c1 (centres undefined)	Tgondii IFNg -103
Cc1c(CN(C)C(=O)C(=O)c2ccco2)cnn1C	none
O=C(Cn1ncc2c(N3CCCCC3)ncnc21)NCc1ccco1	none
COCCN1CCN(c2ccc3ccc(C(=O)NCc4cccs4)cn23)CC1	none
O=S(=O)(c1ccccc1)N1CC2CCC1C2Oc1cccnc1 (centres undefined)	none
O=C(c1cn[nH]n1)N1CCN(c2ccccn2)CC1	none
CCN1c2ccc(C)cc2C(=O)NC12CCN(C(=O)c1ccc(F)c(Cl)c1)CC2	none
Cc1nnc(SCC(=O)N2CCC(c3cc4ccccc4cn3)CC2)o1	none
Cc1ncc(-c2ccncc2)c(CN(C)S(=O)(=O)c2ccc3c(c2)CCC(=O)N3)n1	none
CS(=O)(=O)Cc1ccc(N2C[C@@H]3[C@H](C2)[C@H]2CC[C@@H]3O2)nc1	none
CN(Cc1n[nH]c2c1CCCCC2)C(=O)[C@@H]1C[C@H](N)CN1C	none
O=C(Nc1ccc(-c2nc(-c3ccccc3)co2)cc1)Nc1cccc(Cl)c1	none
Cc1oc(-c2ccc(C(=O)NCCCc3ccccc3)cc2)nc1CN1CCc2ccccc21	none
N#Cc1c(C(F)(F)F)cc(-c2ccccc2)nc1SCC(N)=O	none
O=C(Nc1cnn(Cc2ccccc2F)c1)c1ccc(N2CCCCC2)cc1	Tgondii IFNg -95
CCc1nnc(NC(=O)C2CC(=O)N(c3cccc(C)c3)C2)s1 (centres undefined)	none
COc1cc(C(F)(F)F)cc(C(F)(F)F)c1C(N)=O	none
CC(=O)[C@H]1CCC2C3CC=C4C[C@@H](O)CC[C@]4(C)C3CC[C@@]21C (some centres undefined)	none
CCCn1nc(C)c(-c2cc(C(=O)N3CCC(O)(c4ccc(C)cc4)C3)[nH]n2)c1C (centres undefined)	none
Cc1ccc(NC(=O)c2nnn(Cc3nc(-c4cccc(Cl)c4)oc3C)c2C)c(Cl)c1	none
O=C(Cn1ncc2c(N3CCCC3)ncnc21)Nc1ccc(Br)cc1	none
CCn1c(C)cc(C)c(C(=O)N2CCOC(c3ccc(Cl)cc3)C2)c1=O (centres undefined)	none
CCN1CCC2(CN(CC(C)C)CC23CCN(C(=O)c2cc(C)oc2C)CC3)C1=O (centres undefined)	none
CC(C)(C)c1ccc2cc(C#N)c(C#N)cc2c1	Tgondii IFNg -80
CC(C)c1ccc2[nH]c(=O)c(CNc3ccc4[nH]ncc4c3)cc2c1	Tgondii IFNg -82

Screens from PubChem BioAssay.
